Measured values from PubChem BioAssay.
Several values for one entry are separate records, joined by “and”; a condition that tells them apart may be missing. Equal values may be shown once. Activity calls are given as the source filed them.

Tests used:
Albumin (Bos taurus) = Albumin (Bos taurus) (UniProt P02769); assay: compounds binding labelled BSA control protein – biochemical, small-molecule microarray, Alexa647 label, 635/667 nm fluorescence, artefact control for SMM control protein annotation, profiling panel (AID 1118); details: BSA-A647 binding, fluorescence 635 nm, higher = more signal;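 also: score merges 667 nm emission intensity and signal-to-noise per printed compound spot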
[1] = probe aXIP binding to arrayed compounds – biochemical, NeuroSMM set, 635/667 nm fluorescence, primary screen (AID 1119); details: small-molecule microarray, higher = more signal, called active from +8 up or from −8 down;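 also: probe is the protein aXip251-270 applied at 1 µg/mL to compound-printed slides; binding of probe to printed compounds measured as 667 nm fluorescence plus signal to noise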
[2] = probe aNOTCH3 binding on compound microarray – biochemical, small-molecule microarray, 635/667 nm fluorescence, primary screen (AID 1120); details: higher = more signal;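 also: probe is a biotin-tagged antibody raised against NOTCH3 rather than NOTCH3 protein; score merges spot fluorescence near 667 nm with spot signal to noise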
[3] = probe aNOTCH2 binding on compound microarray – biochemical, small-molecule microarray, 635/667 nm fluorescence, primary screen (AID 1121); details: higher = more signal;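 also: score merges feature fluorescence read at 667 nm with its signal to noise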
[4] = target: Carbonic anhydrase 2 (Homo sapiens) (UniProt P00918); assay: compounds binding carbonic anhydrase 2 – biochemical, small-molecule microarray, Alexa647-labelled CAII, profiling panel (AID 1122); details: CAII-A647 binding fluorescence, higher = more signal
[5] = COS7 lysate on small-molecule microarray, probe aHis, 635 nm (AID 1123); details: COS7 cell lysate, fluorescence, higher = more signal;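 also: z-score combines 667nm fluorescence intensity with signal-to-noise per printed compound spot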
[6] = probe aLAP1 signal on lysate-treated microarray – cell lysate, small-molecule microarray, COS7 lysate, primary screen (AID 1124); details: probe aLAP1, fluorescence, higher = more signal;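 also: lysate comes from COS7 cells expressing LAP1 and is applied at 0.3 µg/mL; score merges spot fluorescence near 667 nm with signal-to-noise over triplicate slides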
Sam68 (KHDRBS1) = assay: compounds binding KHDRBS1 protein – biochemical, small-molecule microarray, 635 nm fluorescence, primary screen (AID 1125); details: higher = more signal;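 also: score merges 667 nm channel intensity with signal to noise over triplicate slides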
[7] = tested on: Chordin-like protein 2 (CHRDL2); assay: compounds binding chordin-like 2 – biochemical, small-molecule microarray, 635 nm fluorescence, primary screen (AID 1126); details: fluorescence 635 nm, higher = more signal;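 also: printed compound slides probed with Chrdl2 protein at 4 µg/mL for 1 h at 4 C; score merges 667 nm emission intensity with signal to noise over three replicate slides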
[8] = target: Concanavalin-A (Canavalia ensiformis) (UniProt P02866); assay: compounds binding concanavalin A lectin – biochemical, small-molecule microarray, Alexa647 label, 635 nm, artefact control for SMM control protein annotation, primary screen (AID 1127); details: ConA-A647 binding fluorescence, higher = more signal;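 also: z combines 667 nm emission intensity with signal-to-noise across three replicate slides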
[9] = compounds binding Alexa647 anti-His antibody – biochemical, small-molecule microarray, 635 nm fluorescence, artefact control for SMM control protein annotation, primary screen (AID 1128); details: higher = more signal;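 also: score merges feature fluorescence with signal-to-noise for each printed compound spot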
[10] = tested on: Human papillomavirus type 1a E7 protein (residues 1-88); assay: HPV1a E7 small-molecule binders, primary screen, biochemical, small-molecule microarray, residues 1-88, 635 nm (AID 1129); details: small-molecule microarray binding, fluorescence 635 nm; higher = more signal
[11] = target: Focal adhesion kinase 1 (Homo sapiens) (UniProt Q05397); assay: PTK2 protein binding on printed compound slides – biochemical, small-molecule microarray, 635/667 nm fluorescence, BSA, DTT, primary screen (AID 1130); details: 635 nm fluorescence, higher = more signal;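 also: composite of spot emission at 667 nm and signal to noise over triplicate slides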
[12] = tested on: Fibrinogen (Alexa647-labelled); assay: Alexa647-fibrinogen binding to printed small molecules – biochemical, small-molecule microarray, 635/667 nm fluorescence, artefact control for SMM control-protein annotation, profiling panel (AID 1131); details: fibrinogen-A647 binding fluorescence, higher = more signal;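 also: z-score merges 667 nm fluorescence with per-spot signal-to-noise over triplicate slides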
[13] = target: Follistatin (Homo sapiens) (UniProt P19883); assay: FST protein binding to printed compounds – biochemical, small-molecule microarray, 635/667 nm fluorescence, primary screen (AID 1132); details: 635 nm fluorescence, higher = more signal
[14] = target: Fibroblast growth factor 2 (Homo sapiens) (UniProt P09038); assay: basic fibroblast growth factor binding to printed compounds – biochemical, small-molecule microarray, 635/667 nm fluorescence, primary screen (AID 1133); details: FGF2, fluorescence 635/667, higher = more signal
[15] = JC-1 mitochondrial potential readout, lung cancer cells – cell-based, A549, JC-1 fluorescence, basal, 24 h, 100 nL, profiling panel (AID 1138); details: higher = more signal;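 also: A549 lung adenocarcinoma cells under basal conditions with no added stimulus; test concentration not given here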
Lefty1 = Lefty1 protein binding to printed compounds – biochemical, small-molecule microarray, 635/667 nm fluorescence, primary screen (AID 1139); details: fluorescence 635/667, higher = more signal
[16] = tested on: wheat germ agglutinin (Triticum aestivum), Alexa647-labelled; assay: Alexa647-WGA lectin binding to printed small molecules – biochemical, small-molecule microarray, 635/667 nm fluorescence, artefact control for SMM control-protein annotation, profiling panel (AID 1140); details: WGA-A647 binding, 635 nm fluorescence, higher = more signal;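 also: score merges 667 nm feature emission with signal to noise over triplicate slides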
[17] = target: Luciferin 4-monooxygenase (Photinus pyralis) (UniProt P08659); assay: inhibition of purified Photinus pyralis luciferase – biochemical, luminescence, purified enzyme, 2006 set, primary screen (AID 1141); details: purified firefly luciferase, SteadyGlo luminescence, 30 min; higher = more signal, called active from +8 up or from −8 down;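 also: cell-free assay with purified firefly luciferase at 100 ng per well in PBS; test concentration not given here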
Chain of Luciferin 4-monooxygenase (Photinus pyralis) (P08659 whole entry, looked up): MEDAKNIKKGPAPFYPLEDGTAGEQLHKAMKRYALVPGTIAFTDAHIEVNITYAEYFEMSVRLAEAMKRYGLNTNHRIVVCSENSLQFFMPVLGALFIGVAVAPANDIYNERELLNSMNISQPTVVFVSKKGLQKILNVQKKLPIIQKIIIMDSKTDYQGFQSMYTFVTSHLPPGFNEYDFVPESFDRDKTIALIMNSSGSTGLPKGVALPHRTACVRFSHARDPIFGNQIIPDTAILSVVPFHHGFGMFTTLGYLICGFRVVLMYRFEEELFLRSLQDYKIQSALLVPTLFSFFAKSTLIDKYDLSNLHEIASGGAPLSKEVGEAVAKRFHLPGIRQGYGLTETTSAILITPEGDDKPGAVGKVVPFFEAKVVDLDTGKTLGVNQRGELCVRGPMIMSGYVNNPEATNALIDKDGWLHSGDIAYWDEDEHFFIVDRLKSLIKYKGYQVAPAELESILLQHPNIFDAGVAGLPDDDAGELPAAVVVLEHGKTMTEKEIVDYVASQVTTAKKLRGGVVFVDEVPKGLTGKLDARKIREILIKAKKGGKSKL

Chain of Follistatin (Homo sapiens) (P19883 whole entry, looked up): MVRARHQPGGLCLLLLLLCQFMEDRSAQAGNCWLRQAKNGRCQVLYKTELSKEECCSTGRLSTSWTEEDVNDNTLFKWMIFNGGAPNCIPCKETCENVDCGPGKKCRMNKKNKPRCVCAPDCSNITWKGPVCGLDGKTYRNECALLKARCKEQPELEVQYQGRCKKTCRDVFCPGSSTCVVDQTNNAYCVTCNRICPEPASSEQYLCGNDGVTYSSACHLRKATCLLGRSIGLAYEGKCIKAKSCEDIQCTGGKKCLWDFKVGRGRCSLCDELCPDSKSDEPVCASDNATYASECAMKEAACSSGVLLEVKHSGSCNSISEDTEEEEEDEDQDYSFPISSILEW
Chain of Fibroblast growth factor 2 (Homo sapiens) (P09038 whole entry, looked up): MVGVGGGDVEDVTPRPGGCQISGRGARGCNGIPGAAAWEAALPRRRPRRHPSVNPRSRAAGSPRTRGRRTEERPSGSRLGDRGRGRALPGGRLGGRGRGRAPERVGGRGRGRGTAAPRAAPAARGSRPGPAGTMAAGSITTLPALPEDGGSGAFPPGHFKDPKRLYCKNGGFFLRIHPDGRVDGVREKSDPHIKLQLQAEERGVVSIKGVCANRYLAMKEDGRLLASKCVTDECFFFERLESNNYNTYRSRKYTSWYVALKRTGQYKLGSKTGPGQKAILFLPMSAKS
Chain of Albumin (Bos taurus) (P02769 whole entry, looked up): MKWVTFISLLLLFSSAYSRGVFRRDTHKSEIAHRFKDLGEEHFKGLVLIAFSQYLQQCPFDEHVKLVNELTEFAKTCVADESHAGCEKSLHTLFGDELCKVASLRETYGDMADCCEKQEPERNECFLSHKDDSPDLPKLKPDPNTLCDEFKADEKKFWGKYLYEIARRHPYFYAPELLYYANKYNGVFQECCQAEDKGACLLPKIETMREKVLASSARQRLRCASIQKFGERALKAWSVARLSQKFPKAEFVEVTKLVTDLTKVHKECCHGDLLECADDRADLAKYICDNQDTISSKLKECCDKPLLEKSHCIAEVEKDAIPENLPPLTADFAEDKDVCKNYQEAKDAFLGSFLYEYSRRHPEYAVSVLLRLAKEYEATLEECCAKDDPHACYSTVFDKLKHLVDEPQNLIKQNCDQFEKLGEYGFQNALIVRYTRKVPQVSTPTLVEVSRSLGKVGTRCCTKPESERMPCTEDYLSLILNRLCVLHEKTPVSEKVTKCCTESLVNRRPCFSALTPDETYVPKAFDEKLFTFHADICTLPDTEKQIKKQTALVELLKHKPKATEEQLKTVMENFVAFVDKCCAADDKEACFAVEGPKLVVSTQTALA
Chain of Concanavalin-A (Canavalia ensiformis) (P02866 whole entry, looked up): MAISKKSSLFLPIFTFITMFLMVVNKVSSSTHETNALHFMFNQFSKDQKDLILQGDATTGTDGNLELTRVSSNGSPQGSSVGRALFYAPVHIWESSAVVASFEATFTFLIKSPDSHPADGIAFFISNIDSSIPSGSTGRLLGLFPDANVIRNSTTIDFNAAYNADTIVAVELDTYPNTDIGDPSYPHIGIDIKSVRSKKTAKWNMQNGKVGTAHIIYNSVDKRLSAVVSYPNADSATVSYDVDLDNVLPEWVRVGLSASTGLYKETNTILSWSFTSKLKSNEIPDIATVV
Chain of Focal adhesion kinase 1 (Homo sapiens) (Q05397 whole entry, looked up): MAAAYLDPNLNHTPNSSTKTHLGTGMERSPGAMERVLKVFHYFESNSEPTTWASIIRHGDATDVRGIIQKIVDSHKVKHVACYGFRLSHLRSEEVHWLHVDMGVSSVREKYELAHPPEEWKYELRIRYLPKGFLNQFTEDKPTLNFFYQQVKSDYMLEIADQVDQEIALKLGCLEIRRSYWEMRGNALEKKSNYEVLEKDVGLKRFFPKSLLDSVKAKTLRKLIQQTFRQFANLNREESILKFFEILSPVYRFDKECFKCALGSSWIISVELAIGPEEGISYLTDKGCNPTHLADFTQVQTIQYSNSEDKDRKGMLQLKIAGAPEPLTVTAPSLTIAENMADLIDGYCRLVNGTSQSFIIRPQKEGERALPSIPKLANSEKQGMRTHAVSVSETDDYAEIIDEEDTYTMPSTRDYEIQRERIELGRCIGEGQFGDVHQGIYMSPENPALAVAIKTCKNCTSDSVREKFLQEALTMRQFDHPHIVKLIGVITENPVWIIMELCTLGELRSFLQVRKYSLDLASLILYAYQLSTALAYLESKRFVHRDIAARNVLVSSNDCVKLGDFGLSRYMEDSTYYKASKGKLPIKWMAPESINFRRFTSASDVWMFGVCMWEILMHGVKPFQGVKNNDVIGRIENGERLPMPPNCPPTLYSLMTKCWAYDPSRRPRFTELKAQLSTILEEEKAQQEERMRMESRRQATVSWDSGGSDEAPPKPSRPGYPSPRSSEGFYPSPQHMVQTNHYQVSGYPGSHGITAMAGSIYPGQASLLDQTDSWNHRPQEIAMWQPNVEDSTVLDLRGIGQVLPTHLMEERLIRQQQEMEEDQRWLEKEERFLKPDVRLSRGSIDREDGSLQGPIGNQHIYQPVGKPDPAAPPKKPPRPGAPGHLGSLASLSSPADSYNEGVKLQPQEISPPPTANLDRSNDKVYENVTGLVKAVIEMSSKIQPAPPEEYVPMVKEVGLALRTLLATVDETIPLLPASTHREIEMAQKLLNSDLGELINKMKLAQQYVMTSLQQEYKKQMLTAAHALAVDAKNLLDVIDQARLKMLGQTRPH

SMILES	composite z-score (Albumin (Bos taurus))	composite Z-score [1]	composite z-score [2]	composite z-score [3]	composite z-score [4]	composite z-score [5]	composite z-score [6]	composite z-score (Sam68 (KHDRBS1))	composite z-score [7]	composite z-score [8]	composite z-score [9]	composite z-score [10]	composite z-score [11]	composite z-score [12]	composite z-score [13]	composite z-score [14]	z-score [15]	composite z-score (Lefty1)	composite z-score [16]	z-score [17]
C=CCN(Cc1ccccc1)C(=O)C1N(CCCCCCO)C(=O)C2C(C(=O)O)C3C=CC21O3 (stereo not given)	-0.198 and 0.768	-0.461 (inactive) and -0.2 (inactive)	-0.541 and -0.445	-0.14 and -0.154	0.812 and 0.904	-0.376 and -0.155	-0.694 and -0.332	-0.442 and -1.97	-3.18 and -2.25	-0.588 and -2.21	0.193 and -0.664	-0.363 and -0.297	0.0147 and -0.339	-0.923 and -1.99	-1.42 and -1.07	-1.88 and -2.94	-0.38 and 0.344	-1.84 and -1.78	-0.834 and -0.785	1.01 (inactive) and 1.33 (inactive)
C=CCN(CCCC)C(=O)C(c1cccs1)N(C(=O)/C=C\C(=O)O)c1ccc(CCO)cc1 (stereo not given)	-1.02 and -2.4	0.127 (inactive) and -0.0505 (inactive)	-0.437 and -0.449	-0.171 and -0.202	0.864 and 0.861	0.0769 and -0.501	0.132 and -0.426	-0.798 and -1.53	-1.26 and -4.41	-1.83 and -1.63	1.25 and -2.52	-0.505 and -1.38	-0.504 and -1.21	-1.08 and -1.59	-1.43 and -2.34	-1.47 and -2.18	0.65 and 0.624	-1.58 and -2.71	0.266 and -2.25	-2.48 (inactive) and -2.8 (inactive)
C=CCN(Cc1ccccc1)C(=O)C(c1cccs1)N(C(=O)/C=C\C(=O)O)c1c(Cl)cccc1CO (stereo not given)	-0.248 and -1.84	0.0723 (inactive) and -1.07 (inactive)	-0.437 and -0.491	-0.155 and -0.0772	-0.393 and -0.843	-0.665 and -0.537	-0.657 and -0.277	-0.84 and -2.12	-1.64 and -2.62	-1.52 and -1.86	-0.815 and -1.36	-0.562 and -1.54	-0.675 and -0.0599	-2.79 and -3.53	-1.74 and -2.71	-2.4 and -1.88	-0.321 and -0.229	-1.51 and -1.93	-0.482 and -1.57	1.02 (inactive) and 0.077 (inactive)
C[C@@H]1CC[C@H]2C(=O)N3[C@@H](CC[C@@H](C)[C@@H]3c3ccc(-c4ccco4)cc3)C(=O)N2[C@H]1c1ccc(-c2ccco2)cc1	0.346 and -0.391	0.705 (inactive) and 1.24 (inactive)	0.116 and 0.385	0.0079 and 0.0312	0.688 and 0.645	1.12 and 0.0336	0.412 and -0.258	1.3 and 1.1	1.05 and 1.57	1.11 and 1.16	2.61 and 1.86	1.22 and 0.674	1.68 and -0.333	1.01 and 0.912	1.35 and 1.45	0.882 and 1.36	-0.764 and -0.575	1.24 and 1.32	1.22 and 1.11	-2.93 (inactive) and -6.15 (inactive)
COc1ccc(O[C@H]2C=C[C@@H](c3ccccc3)O[C@@H]2COC(=O)CCC(C)=NO[C@H](C)c2cn([C@H](CO)Cc3ccccc3)nn2)cc1	0.683 and 0.0567	0.0335 (inactive) and 0.232 (inactive)	0.0886 and -0.295	-0.318 and -0.0611	-0.11 and -0.114	0.167 and -0.0458	-0.226 and -0.0278	0.492 and -0.005	0.0011 and 0.593	-0.0163 and -0.0252	2.33 and 1.58	-0.0422 and 0.437	0.142 and -0.0962	0.643 and 0.766	0.125 and 0.326	0.218 and 0.684	-1.04 and -0.144	0.653 and 0.557	0.207 and 0.223	0.845 (inactive) and -0.59 (inactive)
C=CCN(Cc1ccccc1)C(=O)C1N(c2c(Cl)cccc2CO)C(=O)C2C(C(=O)O)C3C=CC21O3 (stereo not given)	-1.52 and -0.682	-0.874 (inactive) and -0.317 (inactive)	-0.425 and -0.352	-0.168 and -0.261	-0.774 and 0.32	-0.908 and -0.629	-0.628 and -0.742	-1.89 and -1.02	-3.43 and -1.44	-1.31 and -1.79	-1.57 and -1.25	-2.28 and -0.762	-1.12 and -0.942	-1.61 and -1.28	-2.48 and -2.78	-1.21 and -1.62	1.29 and -0.936	-3.16 and -3	-1.9 and -1.22	-1.28 (inactive) and 1.17 (inactive)
C=CCN(Cc1ccccc1)C(=O)C1N(c2ccc(CCO)cc2)C(=O)C2C(C(=O)O)C3C=CC21O3 (stereo not given)	-1.88 and -0.419	-0.364 (inactive) and -0.371 (inactive)	-0.393 and -0.575	-0.201 and 0.0434	0.942 and 0.937	-0.361 and -0.701	-0.418 and -0.931	-1.15 and -1.08	-1.61 and -3.84	-1.82 and -1.97	-1.33 and -0.796	-1.49 and -1.7	0.0389 and -0.704	-0.944 and -1.58	-2 and -2.08	-2.32 and -2.92	-0.571 and -0.775	-2.53 and -1.55	-0.0866 and 1.16	-0.927 (inactive) and -0.283 (inactive)
COC(=O)c1c2oc(c1C(=O)OC)C(=O)N[C@@H](Cc1ccccc1)Cn1cc(nn1)C1(CCCCC1)NC(=O)N[C@H](CO)CC2	-0.14 and 0.517	0.167 (inactive) and 0.77 (inactive)	0.13 and 0.0613	0.0165 and -0.0761	0.713 and -0.0749	1.72 and 0.833	0.376 and 0.0667	1.08 and 0.939	0.518 and 0.124	0.634 and 0.427	2.15 and -0.277	1.09 and 0.558	0.105 and 0.0367	1.01 and 0.223	1.38 and 0.484	1.41 and 0.184	1.53 and 3.28	0.956 and 0.506	0.462 and -0.0588	-1.19 (inactive) and -0.739 (inactive)
COC(=O)CC=C[C@@H](C)[C@@H](CO)NS(=O)(=O)c1ccc(C)cc1	0.0833 and -0.252	0.105 (inactive) and 0.309 (inactive)	-0.0391 and 0.111	-0.0703 and -0.14	-0.121 and 0.0581	-0.114 and 0.0271	-0.144 and -0.481	-0.182 and 0.567	0.696 and 1.03	-0.213 and -0.52	0.929 and 0.293	0.298 and 0.512	0.0223 and -0.111	-0.223 and 0.225	0.523 and 0.791	0.646 and 0.574	-0.145 and 0.884	0.648 and 0.88	-0.22 and 0.117	0.0494 (inactive) and -0.803 (inactive)
CC(C)=CCCC(C)=CCON=C1C[C@@H](O)[C@@H](O)[C@@H]2[C@@H]3C(=O)N([C@@H](C)c4ccccc4)C(=O)[C@@H]3CC[C@H]12	0.799	-0.501 (inactive)	-0.0048	0.296	0.206	1.37	0.308	1.12	1.03	0.0996	0.798	1.01	0.89	0.558	0.676	0.364	0.824	0.581	0.324	-0.677 (inactive)
